In article PMC7862700, “An all-to-all approach to the identification of sequence-specific readers for epigenetic DNA modifications on cytosine”:

What follows are sequences tested against T1, ELK4 (Homo sapiens, UniProt P28324-2 1-405) (assay: DAPPL (digital affinity profiling via proximity ligation, sequencing); 10 mM Tris-HCl pH 7.5, 50 mM NaCl, 1 mM DTT, 4% glycerol, room temperature, 30 min; GST-TFs on glutathione beads, 16-mer random dsDNA library, 0.1% formaldehyde crosslink after washing; high values mean tight binding). Settings: protein: recombinant; tags: N-terminal GST; dsDNA, one strand shown.
T1 sequence: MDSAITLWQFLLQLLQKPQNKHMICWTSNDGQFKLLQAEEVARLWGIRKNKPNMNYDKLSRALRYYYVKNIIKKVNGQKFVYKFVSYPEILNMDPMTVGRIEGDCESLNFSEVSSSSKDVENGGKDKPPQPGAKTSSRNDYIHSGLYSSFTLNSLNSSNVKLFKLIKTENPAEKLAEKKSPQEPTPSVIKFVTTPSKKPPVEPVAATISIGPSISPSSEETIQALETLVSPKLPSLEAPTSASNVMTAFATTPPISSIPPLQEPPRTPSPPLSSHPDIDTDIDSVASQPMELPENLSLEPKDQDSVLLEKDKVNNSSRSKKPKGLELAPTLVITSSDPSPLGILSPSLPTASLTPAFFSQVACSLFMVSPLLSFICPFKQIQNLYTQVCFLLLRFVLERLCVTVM
Outline: (§1)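 Pools of DNA-barcoded human transcription factors, expressed in yeast as GST fusions on glutathione beads and combined with a tag-only sample, were incubated with 200 nmole of a 16-mer random double-stranded DNA library. Incubation took 30 min at room temperature in Tris/NaCl/DTT/glycerol buffer and was followed by washing, 0.1% formaldehyde crosslinking, proximity ligation (BsaI/T4 ligase, 1 h, 37 °C), PCR amplification and sequencing on an Illumina NextSeq500. Binding signal is the ratio of a hexamer's read frequency for a factor to its frequency for the tag-only sample.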

Going from CACTGG to TAAGCC, the binding signal rises from 1.05 fold enrichment (6-mer frequency, TF over GST control) to 1.15 fold enrichment (6-mer frequency, TF over GST control).

First: TGGTAG
Second: ACCGTC
The binding signal of the first is higher: 1.37 fold enrichment (6-mer frequency, TF over GST control) for the first, 1.17 fold enrichment (6-mer frequency, TF over GST control) for the second.

First: GCACGA
Second: CCACAA
The binding signal of the first is higher: 1.13 fold enrichment (6-mer frequency, TF over GST control) for the first, 1.07 fold enrichment (6-mer frequency, TF over GST control) for the second.

Going from GAAAAA to AAGCAA, the binding signal falls from 1.09 fold enrichment (6-mer frequency, TF over GST control) to 1.08 fold enrichment (6-mer frequency, TF over GST control).

Compared with ATCATA, CATGAA is higher in binding signal: 1.08 fold enrichment (6-mer frequency, TF over GST control) for the first, 1.11 fold enrichment (6-mer frequency, TF over GST control) for the second.

Going from CTCCAT to TCCACG, the binding signal falls from 1.4 fold enrichment (6-mer frequency, TF over GST control) to 1.13 fold enrichment (6-mer frequency, TF over GST control).

Compared with ATGCTG, CTGGGT is lower in binding signal: 1.26 fold enrichment (6-mer frequency, TF over GST control) for the first, 1.2 fold enrichment (6-mer frequency, TF over GST control) for the second.

Going from TTACGA to TCCACC, the binding signal rises from 1.16 fold enrichment (6-mer frequency, TF over GST control) to 1.19 fold enrichment (6-mer frequency, TF over GST control).

Compared with TGCCGA, ACTCGA is higher in binding signal: 1.14 fold enrichment (6-mer frequency, TF over GST control) for the first, 1.35 fold enrichment (6-mer frequency, TF over GST control) for the second.

Compared with TGAAAA, AACAGC is higher in binding signal: 1.08 fold enrichment (6-mer frequency, TF over GST control) for the first, 1.2 fold enrichment (6-mer frequency, TF over GST control) for the second.

The sequences below were run against T2, ETV2 (Homo sapiens, UniProt O00321 1-342) in the same assay as above. Settings: protein: recombinant; tags: N-terminal GST; dsDNA, one strand shown.
T2 sequence: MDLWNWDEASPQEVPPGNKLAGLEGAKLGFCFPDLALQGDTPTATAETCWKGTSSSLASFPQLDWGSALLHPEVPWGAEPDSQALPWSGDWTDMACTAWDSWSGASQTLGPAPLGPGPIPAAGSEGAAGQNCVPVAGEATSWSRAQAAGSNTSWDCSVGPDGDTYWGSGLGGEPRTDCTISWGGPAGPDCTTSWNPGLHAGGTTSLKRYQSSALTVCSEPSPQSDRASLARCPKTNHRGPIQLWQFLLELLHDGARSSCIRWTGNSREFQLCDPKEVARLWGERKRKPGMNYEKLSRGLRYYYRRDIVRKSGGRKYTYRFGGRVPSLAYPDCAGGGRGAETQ
Outline: as §1

First: GATGAA
Second: TGCGTA
The binding signal of the first is lower: 1.13 fold enrichment (6-mer frequency, TF over GST control) for the first, 1.21 fold enrichment (6-mer frequency, TF over GST control) for the second.

Compared with TGGGTT, CTTGTT is higher in binding signal: 1.08 fold enrichment (6-mer frequency, TF over GST control) for the first, 1.14 fold enrichment (6-mer frequency, TF over GST control) for the second.

Compared with TCGACG, TATCTG is higher in binding signal: 1.18 fold enrichment (6-mer frequency, TF over GST control) for the first, 1.33 fold enrichment (6-mer frequency, TF over GST control) for the second.

First: TCGTAC
Second: GAAAAC
The binding signal of the first is higher: 1.22 fold enrichment (6-mer frequency, TF over GST control) for the first, 1.04 fold enrichment (6-mer frequency, TF over GST control) for the second.

Compared with ACTCGC, GGATCC is higher in binding signal: 1.12 fold enrichment (6-mer frequency, TF over GST control) for the first, 1.29 fold enrichment (6-mer frequency, TF over GST control) for the second.

GCTCGT and CCTGGG are the same in binding signal: 1.29 fold enrichment (6-mer frequency, TF over GST control) for the first, 1.29 fold enrichment (6-mer frequency, TF over GST control) for the second.

Going from AAAGGT to CTCGGT, the binding signal rises from 1.06 fold enrichment (6-mer frequency, TF over GST control) to 1.19 fold enrichment (6-mer frequency, TF over GST control).

First: TCTGTA
Second: AAGCAC
The binding signal of the first is higher: 1.28 fold enrichment (6-mer frequency, TF over GST control) for the first, 1.22 fold enrichment (6-mer frequency, TF over GST control) for the second.

Going from CACGCG to CGCTAG, the binding signal rises from 1.18 fold enrichment (6-mer frequency, TF over GST control) to 1.19 fold enrichment (6-mer frequency, TF over GST control).

First: ACACGA
Second: TGCGTT
The binding signal of the first is lower: 1.08 fold enrichment (6-mer frequency, TF over GST control) for the first, 1.16 fold enrichment (6-mer frequency, TF over GST control) for the second.

First: CACTGG
Second: TAAGCC
The binding signal of the first is higher: 1.22 fold enrichment (6-mer frequency, TF over GST control) for the first, 1.09 fold enrichment (6-mer frequency, TF over GST control) for the second.

Going from TGGTAG to ACCGTC, the binding signal rises from 1.04 fold enrichment (6-mer frequency, TF over GST control) to 1.29 fold enrichment (6-mer frequency, TF over GST control).

First: GCACGA
Second: CCACAA
The binding signal of the first is higher: 1.31 fold enrichment (6-mer frequency, TF over GST control) for the first, 1.14 fold enrichment (6-mer frequency, TF over GST control) for the second.

Compared with GAAAAA, AAGCAA is lower in binding signal: 1.15 fold enrichment (6-mer frequency, TF over GST control) for the first, 1.01 fold enrichment (6-mer frequency, TF over GST control) for the second.

Going from ATCATA to CATGAA, the binding signal falls from 1.16 fold enrichment (6-mer frequency, TF over GST control) to 1.06 fold enrichment (6-mer frequency, TF over GST control).

First: CTCCAT
Second: TCCACG
The binding signal of the first is higher: 1.46 fold enrichment (6-mer frequency, TF over GST control) for the first, 1.3 fold enrichment (6-mer frequency, TF over GST control) for the second.

Compared with ATGCTG, CTGGGT is higher in binding signal: 1.19 fold enrichment (6-mer frequency, TF over GST control) for the first, 1.22 fold enrichment (6-mer frequency, TF over GST control) for the second.

Compared with TTACGA, TCCACC is higher in binding signal: 1.17 fold enrichment (6-mer frequency, TF over GST control) for the first, 1.27 fold enrichment (6-mer frequency, TF over GST control) for the second.

First: TGCCGA
Second: ACTCGA
The binding signal of the first is lower: 1.08 fold enrichment (6-mer frequency, TF over GST control) for the first, 1.46 fold enrichment (6-mer frequency, TF over GST control) for the second.

First: TGAAAA
Second: AACAGC
The binding signal of the first is lower: 1.08 fold enrichment (6-mer frequency, TF over GST control) for the first, 1.12 fold enrichment (6-mer frequency, TF over GST control) for the second.

These sequences were tested against T3, ELF3 (Homo sapiens, UniProt P78545 1-371) in the same assay as above. Settings: protein: recombinant; tags: N-terminal GST; dsDNA, one strand shown.
T3 sequence: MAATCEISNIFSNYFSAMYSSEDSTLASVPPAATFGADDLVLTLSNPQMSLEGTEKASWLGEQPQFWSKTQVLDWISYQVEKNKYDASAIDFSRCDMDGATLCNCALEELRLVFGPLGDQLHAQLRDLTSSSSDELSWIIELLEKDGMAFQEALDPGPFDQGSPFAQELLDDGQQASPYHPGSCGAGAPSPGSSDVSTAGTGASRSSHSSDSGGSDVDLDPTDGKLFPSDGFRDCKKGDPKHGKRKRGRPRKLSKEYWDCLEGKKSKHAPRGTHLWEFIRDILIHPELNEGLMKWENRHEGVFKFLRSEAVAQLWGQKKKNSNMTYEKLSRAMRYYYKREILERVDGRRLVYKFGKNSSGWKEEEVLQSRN
Outline: as §1

Going from TGCGTA to TGGGTT, the binding signal rises from 1.01 fold enrichment (6-mer frequency, TF over GST control) to 1.11 fold enrichment (6-mer frequency, TF over GST control).

Going from TCGACG to TCGTAC, the binding signal rises from 1.06 fold enrichment (6-mer frequency, TF over GST control) to 1.22 fold enrichment (6-mer frequency, TF over GST control).

Going from GAAAAC to ACTCGC, the binding signal rises from 1.08 fold enrichment (6-mer frequency, TF over GST control) to 1.21 fold enrichment (6-mer frequency, TF over GST control).

First: GGATCC
Second: GCTCGT
The binding signal of the first is higher: 1.29 fold enrichment (6-mer frequency, TF over GST control) for the first, 1.16 fold enrichment (6-mer frequency, TF over GST control) for the second.

First: CCTGGG
Second: AAAGGT
The binding signal of the first is lower: 1.06 fold enrichment (6-mer frequency, TF over GST control) for the first, 1.17 fold enrichment (6-mer frequency, TF over GST control) for the second.

First: CTCGGT
Second: CACGCG
The binding signal of the first is higher: 1.16 fold enrichment (6-mer frequency, TF over GST control) for the first, 1.08 fold enrichment (6-mer frequency, TF over GST control) for the second.

CGCTAG and ACACGA are the same in binding signal: 1.01 fold enrichment (6-mer frequency, TF over GST control) for the first, 1.01 fold enrichment (6-mer frequency, TF over GST control) for the second.

Compared with TGCGTT, CACTGG is lower in binding signal: 1.25 fold enrichment (6-mer frequency, TF over GST control) for the first, 1.11 fold enrichment (6-mer frequency, TF over GST control) for the second.

Going from TGGTAG to ACCGTC, the binding signal rises from 1.13 fold enrichment (6-mer frequency, TF over GST control) to 1.15 fold enrichment (6-mer frequency, TF over GST control).

First: GCACGA
Second: CCACAA
The binding signal of the first is lower: 1.16 fold enrichment (6-mer frequency, TF over GST control) for the first, 1.39 fold enrichment (6-mer frequency, TF over GST control) for the second.

Compared with GAAAAA, AAGCAA is lower in binding signal: 1.2 fold enrichment (6-mer frequency, TF over GST control) for the first, 1.09 fold enrichment (6-mer frequency, TF over GST control) for the second.

Going from CATGAA to TCCACG, the binding signal falls from 1.15 fold enrichment (6-mer frequency, TF over GST control) to 1.02 fold enrichment (6-mer frequency, TF over GST control).

Going from ATGCTG to CTGGGT, the binding signal falls from 1.26 fold enrichment (6-mer frequency, TF over GST control) to 1.12 fold enrichment (6-mer frequency, TF over GST control).

Compared with TGCCGA, TGAAAA is lower in binding signal: 1.16 fold enrichment (6-mer frequency, TF over GST control) for the first, 1.08 fold enrichment (6-mer frequency, TF over GST control) for the second.

For AACAGC, the binding signal was 1.1 fold enrichment (6-mer frequency, TF over GST control).

Each sequence was assayed against CRX (Homo sapiens, UniProt O43186 1-299) in the same assay as above. Settings: protein: recombinant; tags: N-terminal GST; dsDNA, one strand shown.
Outline: as §1

CRX, sequence (O43186 whole entry): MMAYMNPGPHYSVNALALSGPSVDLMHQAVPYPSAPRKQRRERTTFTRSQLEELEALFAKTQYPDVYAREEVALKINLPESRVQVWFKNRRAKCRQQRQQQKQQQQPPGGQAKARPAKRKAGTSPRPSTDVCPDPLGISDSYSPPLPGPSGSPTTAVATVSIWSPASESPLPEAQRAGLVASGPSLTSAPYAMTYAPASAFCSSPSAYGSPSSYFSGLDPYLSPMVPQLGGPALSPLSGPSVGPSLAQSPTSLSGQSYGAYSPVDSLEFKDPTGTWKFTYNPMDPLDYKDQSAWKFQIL

First: GATGAA
Second: CTTGTT
The binding signal of the first is higher: 1.22 fold enrichment (6-mer frequency, TF over GST control) for the first, 1.1 fold enrichment (6-mer frequency, TF over GST control) for the second.

Compared with TATCTG, TCTGTA is lower in binding signal: 1.46 fold enrichment (6-mer frequency, TF over GST control) for the first, 1.34 fold enrichment (6-mer frequency, TF over GST control) for the second.

Going from AAGCAC to TAAGCC, the binding signal rises from 1.09 fold enrichment (6-mer frequency, TF over GST control) to 3.55 fold enrichment (6-mer frequency, TF over GST control).

Going from ATCATA to CTCCAT, the binding signal falls from 1.39 fold enrichment (6-mer frequency, TF over GST control) to 1.19 fold enrichment (6-mer frequency, TF over GST control).

Compared with TTACGA, TCCACC is lower in binding signal: 1.89 fold enrichment (6-mer frequency, TF over GST control) for the first, 1.04 fold enrichment (6-mer frequency, TF over GST control) for the second.

With ACTCGA the binding signal was 1.37 fold enrichment (6-mer frequency, TF over GST control).
